From PubChem BioAssay AID652040 (Broad Institute, 2013)
Entries with a potency or affinity are not part of this list. The source made the active and inactive calls.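 How the source made its calls: active means falling luciferase signal whose fitted half-maximal concentration is at most twice the top tested dose; inconclusive means flat inhibition between 30 and 70% or a poor curve fit; inactive means the rest.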

Test: off-target signal loss in HeLa-CEM21 co-culture – HeLa F-luc CTL cells, cherry-picked, counter-screen for HIV-1 Env fusion inhibitor project, dose response (AID 652040);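 further: more negative values mean stronger loss of luciferase signal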
Details: HeLa-F-luc CTL cells with CEM21, firefly luciferase counterscreen; series mostly up to 35 µM

Compound	outcome
O=C(Nc1nc(COc2ccccc2)cs1)C12CC3CC(CC(C3)C1)C2	inactive
CCCCNC(=O)C[C@H]1C[C@@]2(C(=O)OC)C(=C[C@H](C(C)(C)C)O[C@@H]2C)N(Cc2ccc3c(c2)OCO3)C1=O	inactive
c1ccc2c(c1)OCC(CNc1ncnc3nc[nH]c13)O2 (centres undefined)	inactive
C=CCNc1nc2c(c(=O)n(C)c(=O)n2C)n1CCCCCC	inactive
CC(OC(=O)c1ccc(NC(=O)CC#N)cc1)C(=O)NCCC1=CCCCC1 (centres undefined)	inactive
CC1CCCCN1S(=O)(=O)c1ccc(C(=O)Nc2nnc(-c3cccs3)o2)cc1 (centres undefined)	inactive
COc1ccc(-c2cn3c(C)c(C(=O)Nc4cccc(NC(C)=O)c4)sc3n2)cc1	inactive
COc1ccc(/C=C/c2cc(-c3ccc(C)cc3)o[n+]2C)cc1	inactive
CCc1cc2c(NCc3ccco3)ncnc2s1	inactive
CCOC(=O)C(C)Oc1cccc2c(=O)n(CC(=O)NCCc3ccc(OC)c(OC)c3)ccc12 (centres undefined)	inactive
Cc1cc(N2CCN(c3nc4ccccc4s3)CC2)n2ncnc2n1	inactive
C=CCOc1c(Br)cc(CNc2ccc(NC(=O)C(C)C)c(OC)c2)cc1OC	inactive
COc1ccc(CCCC(=O)NCCc2ccccc2)c(C)c1	inactive
CCNc1ncnc2c1cnn2C1CCCO1 (centres undefined)	inactive
COC(=O)C1CCN(C(=O)COC(=O)c2cc(S(=O)(=O)N3CCOCC3)ccc2C)CC1	inactive
CCN(c1nc(N)c(C(=O)N=C(N)N)nc1Cl)C(C)C	inactive
C[C@H](CO)N1C[C@H](C)[C@@H](CN(C)C(=O)NC2CCCCC2)Oc2c(cccc2N(C)C)C1=O	inactive
CC(NNC(=S)N1CCCCCC1)c1ccc2ccccc2n1 (centres undefined)	inactive
COCc1[nH]nc2c1C(c1ccc(F)cc1)N(Cc1ccccc1)C2=O (centres undefined)	inactive
CC(C)OCCCn1c(=S)[nH]c2ccc(N3CCOCC3)cc2c1=O	inactive

Compound	outcome
Nc1ccc(S(=O)(=O)c2ccc(N3CCOCC3)c(N)c2)cc1	inactive
CCCc1cc(=O)n2[nH]cc(-c3ccc(Cl)cc3)c2n1	inactive
COc1ccc(-c2cc(C3CCN(c4cc(Cl)nc(N)n4)CC3)[nH]n2)cc1	inactive
NC(=S)c1ccc(OCCCc2ccccc2)cc1	inactive
O=C(NNC(=O)C(c1ccccc1)c1ccccc1)c1ccccn1	inactive
CCc1ccc(-c2nc(CN3CCC(C(=O)NCCc4ccc(OC)c(OC)c4)CC3)c(C)o2)cc1	inactive
Clc1ccc(-c2noc(CSc3nnc(-c4ccncc4)n3-c3ccccc3)n2)cc1	inactive
COC(=O)[C@@]12CCCN1[C@H](c1ccc(-c3ccc(F)cc3)c(OC)c1)[C@H]1C(=O)N(C)C(=O)[C@H]12	inactive
COc1cc(CSc2nnnn2-c2ccc(C)cc2)cc(OC)c1OC	inactive
CC1Cc2cc(-c3csc(NC(=O)Cc4cccs4)n3)ccc2N1S(C)(=O)=O (centres undefined)	inactive
Oc1ccc(C=NNc2ccccn2)c(O)c1	inactive
CC1CN(S(=O)(=O)c2cc(C(=O)NCCC3=CCCCC3)ccc2Cl)CC(C)O1 (centres undefined)	inactive
Cc1cc2ncn(S(=O)(=O)N3CCCCC3)c2cc1C	inactive
Cc1nc2ccc(NC(=O)c3ccc(Cl)c(S(=O)(=O)N(C)c4ccccc4)c3)cc2s1	inactive
Cn1cc(S(=O)(=O)N2CCOCC2)cc1C(=O)Nc1cccc(Cl)c1	inactive
COC(=O)c1ccc(C(=O)NC2CCCc3c2cnn3-c2ccc(C)c(C)c2)cc1 (centres undefined)	inactive
CSc1ncccc1C(=O)OCC(=O)Nc1ccc(C)c(S(=O)(=O)N2CCOCC2)c1	inactive
COc1ccc(NC(=O)c2ccc(Cl)c(S(=O)(=O)N3CCc4ccccc4C3)c2)cn1	inactive
O=C(Nc1cccn(Cc2c(Cl)cccc2Cl)c1=O)c1ccc(Cl)cc1	inactive
